The values below come from ChEMBL document CHEMBL1961873, “Compounds: GSK PKIS; Assays: Nanosyn kinase panel” (2012).

For experiment [1], the target named is T1, Serine/threonine-protein kinase TBK1 (Homo sapiens) (UniProt Q9UHD2).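 Note: values are mean inhibition of TBK1, screened as part of the GSK published kinase inhibitor set.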
T1 sequence (whole entry): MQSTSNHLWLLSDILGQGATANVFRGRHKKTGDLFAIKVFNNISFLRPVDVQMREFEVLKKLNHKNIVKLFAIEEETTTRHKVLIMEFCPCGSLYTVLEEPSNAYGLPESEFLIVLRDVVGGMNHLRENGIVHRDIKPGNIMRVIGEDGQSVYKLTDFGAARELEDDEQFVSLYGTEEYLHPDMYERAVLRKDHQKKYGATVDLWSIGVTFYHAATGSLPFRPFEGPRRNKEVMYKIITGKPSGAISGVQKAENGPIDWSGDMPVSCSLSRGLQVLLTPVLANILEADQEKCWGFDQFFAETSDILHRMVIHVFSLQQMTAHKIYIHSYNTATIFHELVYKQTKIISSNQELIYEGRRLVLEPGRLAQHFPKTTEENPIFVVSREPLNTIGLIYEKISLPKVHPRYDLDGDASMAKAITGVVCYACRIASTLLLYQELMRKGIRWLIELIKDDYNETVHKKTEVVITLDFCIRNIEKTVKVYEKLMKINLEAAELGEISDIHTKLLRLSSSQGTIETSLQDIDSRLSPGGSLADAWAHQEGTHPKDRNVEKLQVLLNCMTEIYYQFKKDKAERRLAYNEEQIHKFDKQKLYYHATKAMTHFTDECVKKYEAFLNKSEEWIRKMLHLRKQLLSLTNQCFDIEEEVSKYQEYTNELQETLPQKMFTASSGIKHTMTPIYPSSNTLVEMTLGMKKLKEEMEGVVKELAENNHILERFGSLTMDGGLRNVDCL
The settings on record: at 1 µM.

Experiment [2] deals with T2, Testis-specific serine/threonine-protein kinase 1 (Homo sapiens) (UniProt Q9BXA7).
T2 sequence (whole entry): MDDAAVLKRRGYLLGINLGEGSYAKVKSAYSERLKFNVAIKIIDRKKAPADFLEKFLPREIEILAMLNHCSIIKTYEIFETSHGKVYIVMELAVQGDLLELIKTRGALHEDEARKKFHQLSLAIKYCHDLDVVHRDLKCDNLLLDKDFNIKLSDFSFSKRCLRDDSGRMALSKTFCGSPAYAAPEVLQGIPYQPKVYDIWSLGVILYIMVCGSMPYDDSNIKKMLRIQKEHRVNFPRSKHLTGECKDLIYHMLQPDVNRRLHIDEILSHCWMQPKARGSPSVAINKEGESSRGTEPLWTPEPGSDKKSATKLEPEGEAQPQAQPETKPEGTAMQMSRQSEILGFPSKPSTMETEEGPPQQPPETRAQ
The settings on record: at 0.1 µM.

In experiment [3] the target is T2, Testis-specific serine/threonine-protein kinase 1 (Homo sapiens). The settings on record: at 1 µM.
Experiment [4] has as its target T3, Testis-specific serine/threonine-protein kinase 2 (Homo sapiens) (UniProt Q96PF2).
T3 sequence (whole entry): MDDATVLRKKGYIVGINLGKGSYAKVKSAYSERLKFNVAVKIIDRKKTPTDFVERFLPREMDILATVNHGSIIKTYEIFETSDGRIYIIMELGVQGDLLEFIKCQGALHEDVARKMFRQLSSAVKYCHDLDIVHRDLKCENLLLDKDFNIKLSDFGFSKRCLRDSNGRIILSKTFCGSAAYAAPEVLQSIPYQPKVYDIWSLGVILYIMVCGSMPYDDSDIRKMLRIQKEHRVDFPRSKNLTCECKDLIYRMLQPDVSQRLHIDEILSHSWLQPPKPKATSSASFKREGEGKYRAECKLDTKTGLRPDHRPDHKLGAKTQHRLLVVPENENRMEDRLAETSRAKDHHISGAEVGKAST
As to conditions: at 0.1 µM.

Experiment [5] addresses T3, Testis-specific serine/threonine-protein kinase 2 (Homo sapiens). The settings on record: at 1 µM.
Experiment [6] concerns the target Casein kinase I isoform alpha (Homo sapiens) (UniProt P48729). The settings on record: at 0.1 µM.
For experiment [7] the target is unchanged. As to conditions: at 1 µM.
The target in experiment [8] is Casein kinase I isoform gamma-1 (Homo sapiens) (UniProt Q9HCP0). As to conditions: at 0.1 µM.
Experiment [9] shares this target. As to conditions: at 1 µM.
Experiment [10] deals with Casein kinase I isoform gamma-2 (Homo sapiens) (UniProt P78368). As to conditions: at 0.1 µM.
Chain of Casein kinase I isoform gamma-2 (Homo sapiens) (P78368 whole entry, looked up, canonical isoform): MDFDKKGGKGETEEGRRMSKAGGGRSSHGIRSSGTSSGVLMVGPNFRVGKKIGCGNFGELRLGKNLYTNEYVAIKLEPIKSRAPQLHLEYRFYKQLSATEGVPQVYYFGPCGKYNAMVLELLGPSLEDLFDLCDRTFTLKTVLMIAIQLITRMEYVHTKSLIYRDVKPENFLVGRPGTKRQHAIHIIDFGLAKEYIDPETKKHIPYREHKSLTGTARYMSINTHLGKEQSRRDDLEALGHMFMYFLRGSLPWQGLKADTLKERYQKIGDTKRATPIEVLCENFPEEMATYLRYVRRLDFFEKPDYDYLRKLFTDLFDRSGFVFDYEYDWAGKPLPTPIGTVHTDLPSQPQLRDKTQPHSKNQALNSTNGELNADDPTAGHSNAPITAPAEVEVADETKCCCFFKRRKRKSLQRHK

Chain of Casein kinase I isoform alpha (Homo sapiens) (P48729 2-337 limits assumed): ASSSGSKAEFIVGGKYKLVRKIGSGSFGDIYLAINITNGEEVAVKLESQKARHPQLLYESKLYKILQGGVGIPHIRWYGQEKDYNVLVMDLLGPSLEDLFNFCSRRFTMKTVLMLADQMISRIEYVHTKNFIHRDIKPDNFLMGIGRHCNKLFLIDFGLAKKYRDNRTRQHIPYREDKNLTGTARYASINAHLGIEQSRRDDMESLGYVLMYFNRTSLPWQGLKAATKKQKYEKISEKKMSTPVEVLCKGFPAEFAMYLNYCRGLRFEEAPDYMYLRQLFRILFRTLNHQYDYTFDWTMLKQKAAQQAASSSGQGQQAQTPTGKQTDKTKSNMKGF
Chain of Casein kinase I isoform gamma-1 (Homo sapiens) (Q9HCP0 whole entry, looked up, canonical isoform): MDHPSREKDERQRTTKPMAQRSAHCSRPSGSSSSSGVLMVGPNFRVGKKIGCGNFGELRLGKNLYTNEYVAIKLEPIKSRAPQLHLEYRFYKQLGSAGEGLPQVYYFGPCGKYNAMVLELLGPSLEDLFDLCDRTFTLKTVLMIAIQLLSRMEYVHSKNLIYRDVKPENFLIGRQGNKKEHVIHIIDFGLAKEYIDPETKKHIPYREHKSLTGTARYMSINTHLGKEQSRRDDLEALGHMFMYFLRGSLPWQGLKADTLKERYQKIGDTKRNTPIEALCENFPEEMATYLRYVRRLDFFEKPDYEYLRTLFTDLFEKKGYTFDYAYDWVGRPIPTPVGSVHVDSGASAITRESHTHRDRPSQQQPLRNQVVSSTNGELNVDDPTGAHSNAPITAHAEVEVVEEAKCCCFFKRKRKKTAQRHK

For `Cc1nn(C)c2cc(N(C)c3ccnc(Nc4cccc(S(N)(=O)=O)c4)n3)ccc12`, the inhibition in experiment [1] is 10.3%; in [2], 3.95%; in experiment [3] it was 5.39%; in experiment [4] it was 1.61%; in experiment [5], 2.71%; in [6] it was 0.9%. The inhibition in experiment [7] came to 0.72%; in experiment [8] it was 2.37%; in experiment [9], 2.59%; in [10], 1.72%.
Consider `COc1ccccc1Nc1ncc(-c2ccccc2)o1`, for which the inhibition in experiment [1] turned out to be 2.91%; in [2], 4.78%; in [3], 4.46%; in [4] it was 2.44%; in experiment [5] it was 2.11%; in experiment [6] it was 2.14%. For the same compound, the inhibition worked out at 2.52% in experiment [7], 4.56% in [8], 5.25% in experiment [9] and 4.37% in experiment [10].
With `Cc1nnc(-c2ccc(C)c(-c3ccc(C(=O)Nc4cccc(C#N)c4)cc3)c2)o1`, the inhibition in experiment [1] was found to be 5%; in [2], 0.97%; in experiment [3], 2.9%; in experiment [4], 1.4%; in experiment [5] it was 2.16%; in experiment [6], 8.37%. In addition, the inhibition in [7] worked out at 6.82%; in experiment [8] it was 1.85%; in experiment [9], 2.59%; in [10] it was 1.7%.
Regarding `N#Cc1c(NC(=O)c2cccc3ccccc23)sc2c1CCCC2`, the inhibition was 6.64% in [1]; 3.39% in [2]; 2.26% in experiment [3]; 0.88% in [4]; 0.92% in experiment [5]; -0.66% in [6]. The inhibition in experiment [7] was 2.15%; in experiment [8], 2.73%; in [9] it was 2.82%; in [10] it was 2.2%.
As to `COc1cc2ncn(-c3cc(O[C@H](C)c4ccccc4Cl)c(C(N)=O)s3)c2cc1OC`, the inhibition in experiment [1] amounted to 6.39%; in experiment [2], 4.46%; in [3] it was 8.45%; in [4], 2.71%; in experiment [5], 4.44%; in experiment [6] it was 3%. Also, the inhibition in experiment [7] came to 3.21%; in experiment [8] it was 3.26%; in experiment [9], 3.83%; in experiment [10] it was 2.55%.
`CC1=C(C(=O)Nc2ccc3[nH]ncc3c2)C(c2ccc(Cl)c(Cl)c2)CC(=O)N1` (stereo not drawn): the inhibition was 0.46% in [1]; 2.84% in experiment [2]; -0.6% in experiment [3]; 1.93% in experiment [4]; -1.29% in experiment [5]; -1.74% in [6]. In addition, the inhibition in experiment [7] was 1.97%; in [8] it was 0.83%; in [9], 1.68%; in experiment [10] it was 0.32%.
Regarding `CCn1c(-c2nonc2N)nc2cncc(C(=O)N3CC[C@H](N)C3)c21`, the inhibition came out at 19.7% in experiment [1]; 7.36% in experiment [2]; 18.9% in [3]; 3.56% in experiment [4]; 5.01% in experiment [5]; 3.59% in [8]. Besides, the values for the inhibition in [9] and in experiment [10] were 4.35% and 3.12%, respectively.
`CC(C)=Cc1cccc2c1/C(=N/Nc1ccc(S(N)(=O)=O)cc1)C(=O)N2`: the inhibition in [1] was found to be 26.3%; in experiment [2] it was 1.27%; in experiment [3], 2.47%; in experiment [4], 0.49%; in [5], 0.88%; in [6], 6.16%. Also, the inhibition in [7] stood at 2.83%; in [8] it was 0.52%; in experiment [9], 1.12%; in experiment [10], 1.67%.
On to `O=C(Nc1n[nH]c2nc(-c3ccco3)c(Br)cc12)C1CC1`, for which the inhibition is 4.8% in [1]; 4.63% in [2]; 1.5% in experiment [3]; -0.36% in experiment [4]; -1.08% in experiment [5]; 1.36% in [6]. Besides, the inhibition in experiment [7] came out at 3.16%; in experiment [8] it was 3.71%; in experiment [9] it was 2.78%; in experiment [10] it was 2.3%.
For `Fc1cccc(COc2ccc(Nc3ncnc4sc(-c5cccs5)cc34)cc2Cl)c1`, the inhibition is 2.3% in experiment [1]; 0.6% in [2]; 1.28% in experiment [3]; 0.22% in [4]; 0% in [5]; -0.37% in [6]. Also, the inhibition in experiment [7] was 2.33%; in experiment [8], 0.39%; in [9] it was -0.08%; in experiment [10], 0.42%.
Consider `CNC(=O)c1cncc(/C=C/c2c(Cl)cccc2Cl)c1`, for which the inhibition in [1] was determined as 4.76%; in experiment [2], 3.51%; in experiment [3], 4.44%; in experiment [4], 1.15%; in experiment [5], 3.45%; in experiment [6], 2.31%. The inhibition is 6.99% in experiment [7], 4.49% in experiment [8], 6.18% in experiment [9] and 2.94% in [10].
With `Nc1nc(-c2ccc3c(c2)C(=Cc2cc(Br)c(O)c(Br)c2)C(=O)N3)cs1`, the inhibition is 0.36% in experiment [1]; -0.52% in [2]; -0.1% in experiment [3]; -1.49% in [4]; 0.36% in experiment [5]; -0.89% in experiment [6]. The inhibition in experiment [7] was -1.31%; in experiment [8], -1.34%; in [9], -1.14%; in experiment [10] it was -1.3%.
Regarding `NC(=O)c1cccc(Nc2nccc(Nc3cccc4[nH]ncc34)n2)c1`, the inhibition in experiment [1] was 26.1%; in experiment [2], -0.96%; in [3], 15.6%; in experiment [4], -1.7%; in experiment [5] it was -1.85%; in experiment [6], 1.36%. Also, the inhibition in experiment [7] is 1.87%; in experiment [8], -2.71%; in [9] it was 5.27%; in experiment [10], -1.57%.
As to `NCc1ccc(-c2nc(-c3ccc(Cl)c(O)c3)c(-c3ccncc3)[nH]2)cc1`, the inhibition was 1.76% in [1]; 0.52% in experiment [2]; 0.46% in [3]; -0.98% in experiment [4]; -1.3% in experiment [5]; 3.06% in experiment [6]. Further, the inhibition in experiment [7] came to 15.7%; in experiment [8], 0.41%; in experiment [9], 2.73%; in experiment [10], 0.27%.
As for `Nc1nc(-c2ccccn2)c(-c2ccc3ncccc3n2)s1`, the inhibition in [1] was found to be 5.59%; in [2], 2.46%; in experiment [3] it was 2.87%; in experiment [4] it was 0.45%; in experiment [5] it was 1.96%; in [6], 2.13%. For the same compound, the inhibition in experiment [7] was determined as 6.1%; in experiment [8], 3.23%; in experiment [9] it was 12.6%; in [10], 3.14%.
Regarding `c1cnn2ncc(-c3ccnc(Nc4ccc5c(c4)OCCO5)n3)c2c1`, the inhibition in [1] is 23.9%; in experiment [2], 4.39%; in [3], 18.1%; in experiment [4], 2.63%; in experiment [5], 4.19%; in [6] it was 9.95%. The inhibition in experiment [7] was determined as 44.9%; in experiment [8], 4.47%; in experiment [9] it was 22.1%; in experiment [10] it was 7.95%.
Regarding `CC1=C(C(=O)Nc2ccc3[nH]ncc3c2)C(c2ccc(F)cc2)NC(=O)N1` (stereo not drawn), the inhibition in [1] was 3.11%; in experiment [2], 1.04%; in experiment [3], 1.21%; in [4], 1.2%; in experiment [5] it was 1.4%; in experiment [6], 0.46%. Also, the inhibition was determined as 1.43% in experiment [7], 1.54% in [8], 2.31% in experiment [9] and 1.41% in experiment [10].
